Compound activity from PubChem BioAssay.
ERG Ets-DNA blk: qHTS for Small Molecule Inhibitors of the ERG Ets/DNA interaction. Potency, µM (series often up to 76.9 µM), inactives show top-dose FP activity, negative = inhibition, usual class: inhibitors. Transcriptional regulator ERG (Homo sapiens), P11308. AID 624246, 2012. 370,000 tested, 0.028% active. fluorescence polarization, His-ERG Ets domain / labelled DNA; active means well fitted inhibition curve with a large enough effect in the polarisation, with a control signal flat; inconclusive means small, poorly fitted or top-dose-only effect, or effect the other way, or a change in a side signal; inactive means no such curve, though single readings can be large or run the other way; the % refers to the polarisation;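 further: polarization taken with two DNA probes labelled with fluorescein and Texas red; potency means the concentration at half of the fitted maximal effect; % of control where 0% means no effect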
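His-tagged ERG Ets domain (1 uM in the protein solution; 300mM KCl, 50mM Tris-HCl, 1mM EDTA, 1mM DTT, pH 7.5) received compound, then a probe mix of 5 nM fluorescein-DNA and 100nM Texas-615-DNA. Fluorescence polarization was read for both dyes.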
MmCpn inh: Inhibitors of TCP-1 ring complex (TRiC) of Methanococcus maripaludis (MmCpn): qHTS; Chaperonin Mm-Cpn (Methanococcus maripaludis); purified Mm-Cpn ATPase, ADP Transcreener TR-FRET; Potency, µM (doses to about 76.9 µM), for inactives: top-dose activity, negative = inhibition, actives largely listed as inhibitors; 330,000 tested, 0.031% active; AID 504842, 2011; further: potency means the concentration at half of the fitted maximal effect; on the % scale 0 is the no-effect control and ±100 the full control effect; nearly all actives have a fitted effect of over 80% in size
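Eu-cryptate anti-ADP/ADP-d2 competition gives a ratio inversely related to ADP. Enzyme at 25 nM was pre-exposed to compound for 10 min, then given 10 uM ATP for 30 min, 37°C throughout.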
PTHR1 ag: qHTS for PTHR1 Agonists: Primary Screen; Parathyroid hormone/parathyroid hormone-related peptide receptor (Homo sapiens), Q03431; HEK293 GP2 PTHR1 cells, GloSensor cAMP luminescence, 1 h; 410,000 tested, 0.075% active; Potency, µM (series often up to 115 µM), for inactives: at the highest dose activation, most hits filed as activators; AID 743266, 2014; further: potency means the concentration at half of the fitted maximal effect; nearly all actives have a fitted effect of over 55% in size
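HEK-293-derived GP2 cells expressing PTHR1 and a GloSensor cAMP reporter, 3,000/well, plated overnight, given luciferin plus IBMX (each 0.5 mM as added) for 1 h at 37 °C, then compound for 1 h at 37 °C. Luminescence was read after 15 min at room temperature.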
RGS4 inhibitor: Inhibitors of Regulator of G Protein Signaling (RGS) 4: qHTS; Regulator of G-protein signaling 4 (Homo sapiens), P49798; 390,000 tested, 0.039% active; AID 504845, 2011; Potency, µM (top dose mostly 114 µM), without a hit: top-dose activity change, negative = inhibition, actives largely listed as inhibitors; Transcreener GDP fluorescence polarization, RGS4-accelerated GTP hydrolysis; further: potency means the concentration at half of the fitted maximal effect; on the % scale 0 is the no-effect control and ±100 the full control effect; nearly all actives have a fitted effect of over 75% in size
Target sequence (P49798 whole entry, looked up): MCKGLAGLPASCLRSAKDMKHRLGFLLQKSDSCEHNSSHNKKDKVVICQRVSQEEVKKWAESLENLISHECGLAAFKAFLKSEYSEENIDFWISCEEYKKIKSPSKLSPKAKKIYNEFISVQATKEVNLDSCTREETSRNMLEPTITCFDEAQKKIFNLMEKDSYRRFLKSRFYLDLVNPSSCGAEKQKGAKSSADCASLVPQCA
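MLSMR compounds (23 nl, pin-transferred) preincubated 10 min at room temperature with a 500nM (2x) first reagent, then RGS4 at 900nM (2x) plus Transcreener GDP mix added; fluorescence polarization (620/688 nm) read before and after 90 min at 30 °C.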
CCT modulator: High-Throughput Screening for Modulators of Cytosolic Chaperonin Activity | purified chaperonin ATPase assay, HTRF ADP detection, 30 min | activity change, % (no concentration beside the values), hits read low | 360,000 tested, 0.3% active; in the data active means activity change below about -30%; further: on the % scale 0 is the no-effect control and ±100 the full control effect
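Nucleotide hydrolysis assay: TRiC at 20–40 nM final (set by batch activity) with 10 uM ATP, 30 min at 37 °C, in presence of 76 uM compound. Detection by competitive ADP HTRF, 30 min ambient.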
* = called active by the depositor; i = inactive; u = inconclusive; x = no result shown; [ ] = dose if it differs, or a comment. Only some compounds are listed: those with a hit (about 0.36% of all), similar ones and a draw of the others. Unless noted, the call rests on the fitted dose curve; in most records, active means well fitted curve in the direction sought with a large enough effect; inconclusive means small, poorly fitted or top-dose-only effect, or another doubt; inactive means no such curve, though single readings can be large; an effect the other way counts as inactive or inconclusive.

SMILES | ERG Ets-DNA blk | MmCpn inh | PTHR1 ag | RGS4 inhibitor | CCT modulator
CCOc1ccc(S(=O)(=O)NCCc2csc(-c3ccc(Cl)cc3)n2)cc1 | -11% | x | -29% | -21% | x
CNC(=S)N1N=C(c2ccc(C)cc2)CC1c1ccc(N(C)C)cc1 (configuration not stated) | 3% | 25µM* | -3% | 12% | 0
CCOc1ccccc1CNC(=O)c1cc2c(=O)n(Cc3cccnc3)ccc2nc1C | -2% | x | -18% | u | x
CCSc1ncc(Cl)c(C(=O)N(Cc2ccc(C(C)(C)C)cc2)C2CCS(=O)(=O)C2)n1 (configuration not stated) | 0% | x | i | 17% | x
COc1ccc(OCC(=O)NNC(=O)c2cc3ccccc3o2)cc1 | 15% | -2% | -23% | 10% | -67*
CCOc1ccc(CNS(=O)(=O)c2cc3c(cc2C)NC(=O)CO3)cc1 | -1% | x | i | 24% | x
CCc1ccc(C2=NN(CCC(=O)NCCc3ccccc3)C(=O)CC2)cc1 | -6% | x | -33% | -8% | x
CC1(OC(=O)C2CCCC2)C(=O)C=C2C=C(c3ccsc3)N(C(CO)CO)C=C2C1=O (configuration not stated) | 28µM* | -1% | 13% | 1% | 0
Cc1cccc(NC(=O)CCc2ccccc2)c1C | 6% | 1% | -16% | 2% | -49*
Cc1nnc(SCC(=O)NCc2ccco2)n1Cc1ccccc1 | -2% | 0% | -34%[57.5 µM] | -17% | 1
O=C(CSc1n[nH]c(-c2ccc(F)cc2)n1)NCc1ccccc1Cl | 6% | x | -58% | -24% | x
COc1cc(Br)cc(C=Nc2cccc(C(F)(F)F)c2)c1O | -16% | 1% | -3% | -50% | -31*
COc1ccc2sc(-c3ccc(S(C)(=O)=O)cc3)c(-c3ccc(SC)cc3)c2c1 | 12% | 20µM* | -16% | 13% | -1
O=C(Nc1ccnn1C1CCN(C(=O)Cc2cccc(Cl)c2)CC1)C1CC1 | -8% | -1% | i | 12% | 0
CC(C)c1ccc(Nc2ncnc3onc(-c4ccc(F)cc4)c23)cc1 | 1% | x | -16% | 20% | x
C#CCOCCOCCOCCNc1nc(N2CCN(C(=O)CCCCCCCCCCNC(=O)[C@@H](CCC(=O)O)n3cc(CCCCCN)nn3)CC2)nc(N2CCN(C(=O)CCCCCCCCCCNC(=O)[C@H]([C@@H](C)CC)n3cc(CCCCCN)nn3)CC2)n1 | -1% | 45µM* | 29% | -39% | 0
CC1CCc2c(sc3nnn(CCCCOc4ccc(Cl)cc4)c(=O)c23)C1 (configuration not stated) | -3% | x | 11% | -2% | x
COc1ccc(N2C(=O)CC(NNC(=O)c3cccnc3)C2=O)cc1 (configuration not stated) | -5% | 0% | i | 20% | -43*
CCC(NC(=O)c1ccc2nc(Cc3ccc(OC)cc3)oc2c1)c1ccncc1 (configuration not stated) | -1% | -1% | -36% | -51% | -84*
Cc1nnc2c3ccccc3nc(Nc3ccccc3C(=O)O)n12 | 3% | x | i | 15% | x
CN(Cc1ccccc1)C(NC(=O)c1ccco1)C(Cl)(Cl)Cl (configuration not stated) | -1% | 0% | i | 12% | -2
COc1ccc(/C=N/NC(=S)N[C@H]2CC3CCC2C3)cc1 (some centres not stated) | -28% | 1% | i | -3% | -67*
Cc1nnc(SCC(=O)N2CCN(c3ccccc3F)CC2)n1C1CC1 | -10% | 1% | i | 36% | -97*
Nc1ccc(-c2nc3ccc(-c4nc5ccc(N)cc5[nH]4)cc3[nH]2)cc1 | x | x | x | 27µM* | x
Cc1ccc2nc(SCC(=O)c3ccccc3)nc(=O)n2c1 | -4% | 0% | i | -52% | 0
O=C(N/N=C/c1ccc(O)cc1O)/C(=C/c1ccccc1)CCO | -4% | -1% | i | -1% | -35*
